Data: PubChem BioAssay (Tox21)
Results filed as inconclusive are left out. Active and inactive are the calls of the source. The call rests on the fitted dose curve; in most records, active means well fitted curve in the direction sought with a large enough effect in the repeat runs; inconclusive means weak or mixed curves; inactive means no such curve, though single readings can be large; an effect the other way counts as inactive or inconclusive.

Tests used:
[1] = qHTS RealTime-Glo MT Cell Viability Assay in HEK293 cells - 0 hour (AID 1224880); further: top concentration of the series differs between compounds; nearly all actives have a fitted effect of over 45% in size
Procedure, shortened: (§1)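 Tox21 screen in HEK293 using RealTime-Glo MT chemistry, with cells and reagent co-dispensed. Luminescence proportional to viable cell number was captured at intervals during 40 h compound exposure at 37 C.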

[2] = A CellTox Green Cytotoxicity Assay to monitor cytotoxicity in HepG2 cells - 0 hour (AID 1224882); further: nearly all actives have a fitted effect of over 35% in size
Procedure, shortened: (§2)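 Nonlytic assay: viable cells exclude the dye, so fluorescence scales with cell death. HepG2 at 600 cells/well, compounds added after 5 h, signal read across 40 h.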

[3] = A CellTox Green Cytotoxicity Assay to monitor cytotoxicity in HepG2 cells - 32 hour (AID 1224883); further: nearly all actives have a fitted effect of over 50% in size; further: potency means the concentration at half of the fitted maximal effect
Procedure, shortened: as §2

[4] = qHTS RealTime-Glo MT Cell Viability Assay in HepG2 cells - 16 hour (AID 1224885); further: nearly all actives have a fitted effect of over 50% in size
Procedure, shortened: (§3)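 Luminescence read-out: viable HepG2 cells reduce a prosubstrate to a NanoLuc substrate, giving a signal proportional to live cell number. Reads taken at 0, 8, 16, 24, 32 and 40 h of compound exposure at 37 C.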

[5] = qHTS RealTime-Glo MT Cell Viability Assay in HEK293 cells - 8 hour (AID 1224887); further: top concentration of the series differs between compounds; nearly all actives have a fitted effect of over 50% in size
Procedure, shortened: as §1

[6] = A CellTox Green Cytotoxicity Assay to monitor cytotoxicity in HEK293 cells - 16 hour (AID 1224888); further: nearly all actives have a fitted effect of over 35% in size
Procedure, shortened: (§4)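 Seeding of HEK293 cells together with cytotoxicity dye preceded a 5 h incubation at 37 C/5% CO2. Test compounds in DMSO were then added and fluorescence monitored across 40 h.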

[7] = qHTS RealTime-Glo MT Cell Viability Assay in HepG2 cells - 0 hour (AID 1224889); further: nearly all actives have a fitted effect of over 50% in size
Procedure, shortened: as §3

[8] = A CellTox Green Cytotoxicity Assay to monitor cytotoxicity in HEK293 cells - 8 hour (AID 1224884); further: nearly all actives have a fitted effect of over 35% in size
Procedure, shortened: as §4

[9] = qHTS RealTime-Glo MT Cell Viability Assay in HEK293 cells - 24 hour (AID 1224886); further: nearly all actives have a fitted effect of over 50% in size; further: potency means the concentration at half of the fitted maximal effect; on activity change, negative = cytotoxicity: top concentration of the series differs between compounds
Procedure, shortened: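 Nonlytic real-time viability readout: viable cells convert prosubstrate to NanoLuc substrate, giving luminescence proportional to live cell number. HEK293, 600 cells/well, compound added after 5 h, continuous culture at 37 C.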

[10] = A CellTox Green Cytotoxicity Assay to monitor cytotoxicity in HEK293 cells - 32 hour (AID 1224881); further: nearly all actives have a fitted effect of over 40% in size
Procedure, shortened: as §4
On the % scale 0 is the no-effect control and ±100 the full control effect.

CCCCCCC
inactive: outcome [1] | Potency [2] | Potency [3] | outcome [4] | Potency [5] | Potency [6] | Potency [7]

Cc1nc(N)nc(N)c1-c1ccc(Cl)c(Cl)c1
inactive: outcome [1] | Potency [2] | Potency [3] | Potency [8] | outcome [4] | Potency [6] | Potency [7]

COc1cc(Cl)ccc1Cl
inactive: outcome [1] | Potency [2] | Potency [3] | Potency [8] | outcome [4] | Potency [5] | Potency [6] | Potency [7]

C=CC(C)(O)CC/C=C(\C)CCC=C(C)C (configuration not stated)
active: Potency [3] 21.9 µM
inactive: outcome [1] | Potency [2] | Potency [9] | Potency [5] | Potency [7]

CC(=O)O[C@H]1CC[C@@]2(C)C(=CC[C@@H]3[C@@H]2CC[C@]2(C)C(C(C)=O)=CC[C@@H]32)C1
inactive: outcome [1] | Potency [2] | Potency [3] | Potency [8] | outcome [4] | Potency [9] | Potency [5] | Potency [6] | Potency [7]

CCCNC(C)(C)COC(=O)c1ccccc1
inactive: Potency [10] | Potency [2] | Potency [3] | Potency [8] | outcome [4] | Potency [9] | Potency [5] | Potency [6] | Potency [7]

C1CCOC1
inactive: Potency [10] | Potency [3] | Potency [8] | outcome [4] | Potency [9] | Potency [5] | Potency [6] | Potency [7]

CC(=O)OC1C2(C)CCC(C2)C1(C)C (configuration not stated)
inactive: Potency [2] | Potency [3] | Potency [8] | outcome [4] | Potency [5] | Potency [6] | Potency [7]

Cc1cc2c(s1)Nc1ccccc1N=C2N1CCN(C)CC1
inactive: Potency [10] | Potency [2] | Potency [3] | Potency [8] | Potency [9] | Potency [5] | Potency [6] | Potency [7]

CC(=O)Oc1cc(C(C)C)c(OCCN(C)C)cc1C
inactive: Potency [10] | Potency [2] | Potency [3] | Potency [8] | outcome [4] | Potency [6] | Potency [7]

C1CSCCS1
inactive: Potency [10] | Potency [2] | Potency [3] | Potency [8] | outcome [4] | Potency [9] | Potency [5] | Potency [6] | Potency [7]

Cc1cccc(C)c1NC(=O)CN1CCCCCC1
inactive: Potency [3] | Potency [8] | outcome [4] | Potency [9] | Potency [5] | Potency [6] | Potency [7]

CCCCCCCCOC(=O)CCCCCCCCC(=O)OCCCCCCCC
inactive: Potency [10] | Potency [2] | Potency [3] | Potency [8] | Potency [9] | Potency [5] | Potency [6]

CCCOCCC
inactive: Potency [10] | Potency [3] | Potency [8] | outcome [4] | Potency [9] | Potency [5] | Potency [6] | Potency [7]

CC(C)CC(=O)OCc1ccccc1
inactive: Potency [2] | Potency [3] | Potency [8] | outcome [4] | Potency [9] | Potency [5] | Potency [6] | Potency [7]

CCN(CC)C(=O)N(CC)CC
inactive: Potency [10] | Potency [2] | Potency [3] | Potency [8] | outcome [4] | Potency [9] | Potency [5] | Potency [6] | Potency [7]

NC(Cc1ccc(F)cc1)C(=O)O (configuration not stated)
inactive: cytotoxicity increase [10] 12.7% [at 6.97 µM] | cytotoxicity [2] -0.531% [at 6.97 µM] | cytotoxicity increase [3] 8.52% [at 6.97 µM] | cytotoxicity increase [8] 17.5% [at 6.97 µM] | activity change, negative = cytotoxicity [9] -0.156% [at 6.97 µM] | activity change, negative = cytotoxicity [5] 1.39% [at 6.97 µM] | activity change [6] 17.7% [at 6.97 µM, hits give high values] | activity change, negative = cytotoxicity [7] 18.9% [at 6.97 µM]

CN(C)CCOc1ccccc1Cc1ccccc1
inactive: Potency [10] | Potency [8] | outcome [4] | Potency [9] | Potency [5] | Potency [6] | Potency [7]

CC(C)(C)C1CCCCC1=O (configuration not stated)
inactive: Potency [10] | Potency [3] | Potency [8] | outcome [4] | Potency [9] | Potency [5] | Potency [6] | Potency [7]

O=c1[nH]c(=O)n([C@H]2C[C@H](O)[C@@H](CO)O2)cc1C(F)(F)F
inactive: Potency [10] | Potency [2] | Potency [3] | Potency [8] | outcome [4] | Potency [9] | Potency [5] | Potency [6] | Potency [7]

COc1ccc2nc(NC(=O)Nc3ccccc3)sc2c1
inactive: Potency [8] | outcome [4] | Potency [6] | Potency [7]
active: Potency [9] 4.77 µM

Cc1ccccc1C(=O)Nc1ccc(C(=O)N2CCCC(O)c3cc(Cl)ccc32)c(C)c1 (configuration not stated)
inactive: Potency [10] | Potency [2] | Potency [3] | Potency [8] | outcome [4] | Potency [6] | Potency [7]

CCOC(=O)COc1ccc2c(c1)CC(NCC(O)c1cccc(Cl)c1)CC2 (configuration not stated)
inactive: outcome [4] | Potency [9]

CCCCCCCOC(=O)CCC
inactive: Potency [2] | Potency [3] | Potency [9] | Potency [5] | Potency [6] | Potency [7]

CC1=NN(c2cc(Cl)c(S(=O)(=O)O)cc2Cl)C(=O)C1N=Nc1ccc(S(=O)(=O)O)cc1 (configuration not stated)
inactive: Potency [10] | Potency [2] | Potency [8] | outcome [4] | Potency [5] | Potency [6]

Cc1onc(-c2ccccc2)c1C(=O)Cl
inactive: Potency [10] | Potency [2] | Potency [8] | outcome [4] | Potency [9] | Potency [5] | Potency [6] | Potency [7]

O=C1Nc2ccc([N+](=O)[O-])cc2C1=O
inactive: Potency [10] | Potency [2] | Potency [3] | Potency [8] | outcome [4] | Potency [6] | Potency [7]
